Screening results as filed in PubChem BioAssay.
An excerpt weighted towards active compounds, which were near 18% of everything screened.
TDP1 cell CPT = qHTS for Inhibitors of human tyrosyl-DNA phosphodiesterase 1 (TDP1): qHTS in cells in presence of CPT | chicken DT40 Tdp1-/-;hTDP1 cells + 20 nM CPT, ATP luminescence, 48 h | Potency, µM (series often up to 46.2 µM), without a hit: at the top dose activity change, negative = growth inhibition, usual class: inhibitors | 420,000 compounds, 12% hits; note: potency is the fitted concentration of half-maximal effect; nearly all actives have a fitted effect of over 55% in size
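Chicken DT40 Tdp1-/- cells stably complemented with human TDP1 were seeded at 400 cells/well in medium containing 20 nM camptothecin, exposed to pin-transferred compounds, and grown at 37 °C for at least 48 hr. Viability was read as ATP luminescence.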
IL1B secr inh = qHTS for Inhibitors of Inflammasome Signaling: IL-1-beta AlphaLISA Primary Screen; THP-1 LPS/ATP IL-1B secretion, AlphaLISA, 16 h; active compounds read low; activity change, % at 57.5 µM; 360,000 compounds, 4.7% hits; AID 743279, 2014; in the data active = activity change below about -50%; inconclusive = mostly about -30% to -49%
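Secreted IL-1B measured by AlphaLISA bead assay after 16 h compound exposure of THP-1 cells; compounds (final up to 57.5 uM) added 1 h before LPS (250 ng/mL) and ATP (1.25 mM) stimulation; lower signal means less secretion.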
TDP1 cell noCPT = qHTS for Inhibitors of human tyrosyl-DNA phosphodiesterase 1 (TDP1): qHTS in cells in absence of CPT; DT40 Tdp1-/- hTDP1 cells, no CPT, ATP luminescence, 48 h; Potency, µM (series often up to 46.2 µM), inactives show top-dose activity change, negative = growth inhibition, usual class: inhibitors; 420,000 compounds, 15% hits; AID 686978, 2013; note: potency is the fitted concentration of half-maximal effect; nearly all actives have a fitted effect of over 55% in size
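Luminescent ATP content (CellTiter-Glo) served as the growth readout. Knockout chicken DT40 cells expressing human TDP1 were exposed to compounds without camptothecin for a minimum 48 hr at 37 °C.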
CtBP-E1A inh = qHTS Assay for Inhibitors of the CtBP/E1A Interaction; CtBP / adenovirus E1A interaction (AlphaScreen); AlphaScreen GST-E1A/His-CtBP binding, 1536-well; active compounds read low; activity change, % (concentration not given with the values); 340,000 compounds, 0.49% hits; AID 651724, 2012; in the data active = activity change below about -65%; inconclusive = mostly about -30% to -63%
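In 5 uL wells, 23 nL compound meets equimolar GST-E1A and His-CtBP (5X stock 125 nM each) for 2 h, 37 °C. Beads (5X, 50 ug/mL) then 1 h, 37 °C, dark.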
Six1-Eya2 blk = qHTS Assay for Inhibitors of the Six1/Eya2 Interaction; AlphaScreen GST-Six1/His-Eya2 binding, biochemical; active compounds read low; activity change, % (test concentration not listed); 360,000 compounds, 0.56% hits; AID 651725, 2012; in the data active = activity change below about -65%; inconclusive = mostly about -30% to -63%
Target sequence (O00167 whole entry, looked up): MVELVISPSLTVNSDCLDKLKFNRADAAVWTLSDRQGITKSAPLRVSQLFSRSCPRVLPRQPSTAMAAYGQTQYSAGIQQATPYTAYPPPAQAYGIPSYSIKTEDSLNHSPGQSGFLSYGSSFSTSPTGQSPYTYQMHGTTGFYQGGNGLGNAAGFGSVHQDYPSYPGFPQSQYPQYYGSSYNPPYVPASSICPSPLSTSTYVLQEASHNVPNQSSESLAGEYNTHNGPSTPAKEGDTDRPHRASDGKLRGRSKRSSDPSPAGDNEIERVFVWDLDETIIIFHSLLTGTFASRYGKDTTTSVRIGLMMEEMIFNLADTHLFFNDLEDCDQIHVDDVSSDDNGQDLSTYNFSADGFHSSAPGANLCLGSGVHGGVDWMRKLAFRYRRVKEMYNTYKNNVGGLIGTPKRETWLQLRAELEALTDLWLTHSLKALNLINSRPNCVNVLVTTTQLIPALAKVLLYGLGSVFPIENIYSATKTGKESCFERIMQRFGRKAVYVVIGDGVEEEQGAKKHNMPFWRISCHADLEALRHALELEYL
Target sequence (Q15475 whole entry, looked up): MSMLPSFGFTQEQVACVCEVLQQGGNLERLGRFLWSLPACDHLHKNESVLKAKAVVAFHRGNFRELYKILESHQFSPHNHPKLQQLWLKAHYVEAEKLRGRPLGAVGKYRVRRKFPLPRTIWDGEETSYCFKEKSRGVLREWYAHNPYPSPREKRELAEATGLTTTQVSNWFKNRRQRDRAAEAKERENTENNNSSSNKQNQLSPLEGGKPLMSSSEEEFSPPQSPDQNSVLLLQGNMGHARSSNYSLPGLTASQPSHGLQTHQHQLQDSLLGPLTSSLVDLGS
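Compounds are tested against tagged Six1 and Eya2 proteins bridged by glutathione donor and nickel acceptor beads; after a one-hour incubation at 37 °C without light, AlphaScreen emission is recorded.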
TDP1 block = qHTS Assay for Inhibitors of Tyrosyl-DNA Phosphodiesterase (TDP1) | Tyrosyl-DNA phosphodiesterase 1 (Homo sapiens), Q9NUW8 | recombinant TDP1, AlphaScreen DNA substrate cleavage | Potency, µM (highest dose often 130 µM), for inactives: at the highest dose activity change, negative = inhibition, most hits filed as inhibitors | 350,000 compounds, 0.28% hits | AID 485290, 2010; note: potency is the fitted concentration of half-maximal effect; nearly all actives have a fitted effect of over 40% in size
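Compounds were preincubated with Tdp1 (1 nM final) for 15 min at room temperature before substrate (15 nM final) started a 5 min reaction; beads (10 ug/ml final) were then added for 10 min before AlphaScreen detection.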
An asterisk follows results filed as active; ? = inconclusive; . = not tested or not shown; [ ] = dose if it differs, or a comment. Unless noted, calls come from the whole dose curve; as a rule, active = well fitted curve in the direction sought with a large enough effect; inconclusive = small, poorly fitted or top-dose-only effect, or another doubt; inactive = no such curve, though single readings can be large; an effect the other way counts as inactive or inconclusive. % is set by controls: 0 for no effect and ±100 for the full control effect.

SMILES | TDP1 cell CPT | IL1B secr inh | TDP1 cell noCPT | CtBP-E1A inh | Six1-Eya2 blk | TDP1 block
O=C(Nc1cccc(NC(=O)c2ccc(Cl)cc2Cl)c1)c1cccnc1 | ? | -54* | ? | 0 | -3 | .
CN(C)/C(Cn1cncn1)=C1/N=C(c2c(F)cccc2F)OC1=O | 5% | -13 | -17% | . | -5 | .
CCCCNC(=O)CSc1nc2n[nH]c(C)c2c(=N)n1-c1cccc(C)c1 | 18µM* | . | 12µM* | . | . | -1%
O=C(O)CSc1nc2ccccc2n1-c1ccccc1 | 11% | -81* | 19% | -1 | 1 | 5%
COC(=O)c1ccc(N2C(=O)c3ccc(OC)c(OC)c3C2=O)cc1 | 3% | -7 | 0% | 8 | 6 | 3%
c1ccc(-c2nc(-c3ccccc3)c(Nc3ccc4ccccc4c3)o2)cc1 | . | . | . | . | . | 7%
CC(=O)c1ccc(N2CCN(c3ncnc4onc(C)c34)CC2)cc1 | 4.1µM* | . | 5.8µM* | . | . | -2%
C[C@@H](NC(=O)CN(c1ccccc1)S(=O)(=O)N(C)C)c1ccccc1 | . | . | . | . | . | 3%
N#C/C(=C(/O)COC(=O)c1cccnc1Cl)c1nc2ccccc2[nH]1 | 18µM* | 59 | 23µM* | -15 | -12 | 5%
CCOC(=O)Cn1c(=O)c2c(nc3n2CCCN3Cc2ccccc2)n(C)c1=O | 4% | -1 | -24% | 0 | -5 | .
Cc1ccc(C(=O)N(Cc2nnc(-c3ccccc3Cl)o2)C2CC2)o1 | ? | -10 | 18µM* | 1 | 32 | .
Cc1ccc(OCC(=O)Nc2ccc(-c3nc4ccccc4o3)cc2)c(C)c1 | -18% | . | -14% | . | . | 7%[12.3 µM]
COc1ccc(CCNC(=O)Cn2c(=O)cnc3ccccc32)cc1 | ? | 67 | 23µM* | 9 | -1 | -1%
Cc1nnc(N2CCN(c3ccccc3F)CC2)c2c1nnn2Cc1ccccc1Cl | 15µM* | . | ? | . | . | -5%
CCC(=O)c1ccc(OCC(=O)Nc2cc(S(=O)(=O)N3CCCCC3)ccc2N2CCN(CC)CC2)cc1 | ? | -16 | 18µM* | -27 | ? | 1%[0.505 µM]
OC[C@@H]1CN(Cc2ccc(-c3ccccc3)cc2)C[C@H](n2cnc3c(N4CCCC4)ncnc32)O1 | 18µM* | -16 | 21µM* | -6 | -10 | .
COc1ccccc1OCCOc1ccc(C(=O)c2ccccc2)cc1 | 18µM* | -12 | ? | 27 | 18 | -5%
Cn1c(=O)[nH]c(=O)c2[nH]cnc21 | -12% | . | -4% | . | . | 10%[56.1 µM]
COc1c(Cl)cnn(-c2ccc(Cl)c(Cl)c2)c1=O | 3% | -98* | -4% | 6 | 6 | -6%
CC1CCC(C(C)C)C(OCC[N+](C)(C)C)C1 (stereo not drawn) | ? | -6 | ? | -4 | 9 | 1%
COc1cc(S(=O)(=O)NCCc2c(C)[nH]c3ccccc23)c(C)cc1C | 18µM* | . | 18µM* | . | . | 12%
CN(C)/N=C/c1ccc(Sc2ccc([N+](=O)[O-])cc2[N+](=O)[O-])o1 | ? | -27 | 23µM* | -2 | -15 | 5%
Cc1ccc(C)c(CN2C(=O)c3ccccc3Sc3ccc(C(=O)NCCCOC(C)C)cc32)c1 | ? | . | 21µM* | . | . | 5%
O=C(O)c1cc([N+](=O)[O-])c(Sc2nc3ccccc3[nH]2)c([N+](=O)[O-])c1 | -18% | -7 | -15% | . | ? | .
CSc1cccc(NC(=O)CC(c2ccc(F)cc2)N2Cc3ccccc3C2=O)c1 (stereo not drawn) | 23µM* | . | 21µM* | . | . | 8%
SMILES | TDP1 cell CPT | IL1B secr inh | TDP1 cell noCPT | CtBP-E1A inh | Six1-Eya2 blk | TDP1 block
N#Cc1cccc(C(c2nnnn2C2CCCC2)N2CCCCCC2)c1 (stereo not drawn) | ? | -18 | ? | -3 | -4 | -2%
CCc1ccc(NC(=O)C(=O)NCC(c2cccnc2)N2CCOCC2)cc1 (stereo not drawn) | ? | . | ? | . | . | 6%
Cc1cc(NC(=O)CSc2nnc(CNC(=O)c3cccc(C(F)(F)F)c3)o2)no1 | -6% | 5 | 3% | -78* | -72* | 0%
O=C1CN(C(=O)COC(=O)Cc2ccccc2F)c2ccccc2N1 | -1% | 4 | -8% | . | 9 | .
COC(=O)c1cc(C)nc2c1c(=O)nc(SCc1ccccc1Cl)n2C1CC1 | -20% | . | -6% | . | . | 3%
CC(C)c1ccc(NC(=S)Nc2cccc3ccccc23)cc1 | 18µM* | -8 | 16µM* | -7 | -14 | 7%[56.1 µM]
CCN(CC)P(=O)(c1ccccc1)c1c(C)nc2ccccn12 (stereo not drawn) | -6% | 11 | -21% | 2 | 5 | -4%[0.0935 µM]
O=C(CNS(=O)(=O)c1cccc(Br)c1)NCC1CCCCC1 | 0% | 37 | -12% | -5 | 6 | .
COc1ccc2oc(C(=O)Nc3ccccc3N3CCOCC3)c(C)c2c1 | -24% | 15 | ? | -10 | -4 | -4%
COc1ccc(C(O)c2ncc(C(F)(F)F)cc2Cl)cc1 (stereo not drawn) | -15% | 5 | -10% | 5 | 11 | .
Cc1noc(C)c1CSc1nnc2sc3ccccc3n12 | 1% | -8 | -28% | 3 | -1 | 1%
CCOC(=O)c1c(C)[nH]c(C)c1S(=O)(=O)N(C)CC(=O)N1CCN(c2cccc(C)c2C)CC1 | 18µM* | . | ? | . | . | 8%
CC(C)(C)OC(=O)NCCCC[C@H](NC(=O)c1nc[nH]c1C(=O)N[C@@H](CCCCNC(=O)OC(C)(C)C)C(=O)OC(C)(C)C)C(=O)OC(C)(C)C | 15µM* | -24 | 23µM* | -2 | -2 | 7%
CCOC(=O)C1CCN(CC(=O)Nc2c(C(=O)OC)[nH]c3ccc(Cl)cc23)CC1 | 23µM* | 7 | 10µM* | -6 | -9 | 6%
